Data on 88 compounds can be found in publication PMC4336329 (PLoS ONE, 2015).

Molecules are shown by their SMILES. The campaign covered roughly 310,000 compounds. About 14,000 (4.5%) showed an effect of 50% or more. Effects have a minus sign here. Many of the other results were omitted from the sample, so strong results are more common in it than they were.
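Note: peak tail current of the secondary pulse compared with the same well before compound.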

Sequence of human ether-à-go-go-related gene (hERG) potassium channel (Q12809 whole entry, looked up): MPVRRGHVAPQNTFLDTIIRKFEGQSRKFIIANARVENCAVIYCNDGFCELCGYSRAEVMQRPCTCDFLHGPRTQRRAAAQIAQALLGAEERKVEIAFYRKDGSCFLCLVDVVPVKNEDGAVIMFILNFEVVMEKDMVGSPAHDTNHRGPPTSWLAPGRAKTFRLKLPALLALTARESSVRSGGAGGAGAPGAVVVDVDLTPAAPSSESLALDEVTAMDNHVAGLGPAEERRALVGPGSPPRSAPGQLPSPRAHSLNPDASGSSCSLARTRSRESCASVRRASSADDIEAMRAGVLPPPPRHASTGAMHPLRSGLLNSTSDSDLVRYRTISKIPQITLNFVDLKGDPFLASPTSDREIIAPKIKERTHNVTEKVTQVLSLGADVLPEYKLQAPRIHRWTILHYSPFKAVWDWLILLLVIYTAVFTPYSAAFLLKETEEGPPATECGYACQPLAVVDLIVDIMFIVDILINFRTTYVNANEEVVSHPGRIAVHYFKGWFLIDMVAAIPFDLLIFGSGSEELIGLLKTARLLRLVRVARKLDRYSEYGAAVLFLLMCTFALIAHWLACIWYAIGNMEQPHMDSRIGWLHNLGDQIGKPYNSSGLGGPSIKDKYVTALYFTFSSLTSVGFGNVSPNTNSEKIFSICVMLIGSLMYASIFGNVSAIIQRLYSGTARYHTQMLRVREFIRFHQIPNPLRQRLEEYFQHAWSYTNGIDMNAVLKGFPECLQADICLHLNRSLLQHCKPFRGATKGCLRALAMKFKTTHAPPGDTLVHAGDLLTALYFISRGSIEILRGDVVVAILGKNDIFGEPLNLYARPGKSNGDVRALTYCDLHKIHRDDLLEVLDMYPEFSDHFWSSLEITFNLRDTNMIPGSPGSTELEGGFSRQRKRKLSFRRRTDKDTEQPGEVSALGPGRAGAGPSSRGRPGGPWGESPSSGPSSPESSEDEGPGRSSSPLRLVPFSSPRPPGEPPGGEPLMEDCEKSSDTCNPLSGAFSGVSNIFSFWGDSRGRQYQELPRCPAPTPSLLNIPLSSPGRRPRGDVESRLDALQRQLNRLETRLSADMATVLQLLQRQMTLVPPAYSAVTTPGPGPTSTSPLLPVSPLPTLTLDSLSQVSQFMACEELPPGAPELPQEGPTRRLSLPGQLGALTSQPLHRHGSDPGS

This assay has as its target human ether-à-go-go-related gene (hERG) potassium channel (human, UniProt Q12809). Put plainly: primary screen, population patch clamp on CHO cells stably expressing hERG; higher = less effect of the substance.
As to `Cc1cc(=O)oc2cc(OCC(=O)OCC(=O)N(CCC#N)c3ccccc3)ccc12`, the “hERG current change (%, negative = inhibition) at 10uM” value is 6.04%.
The same measure for `CCOc1ccc(Cl)cc1CNCCc1ccccc1F.Cl`: -59.8%; for `C[C@H](NC(=O)N1CCn2c1nc1ccccc12)C(=O)NCC1CCCO1` (stereo partly shown): 20.8%; for `CN(C)S(=O)(=O)c1cccc(NC(=O)COC(=O)c2cc(=O)c3ccccc3o2)c1`: 11.3%.
The same measure for `COc1ccc(CC(=O)Nc2c(C(=O)N3CCN(c4ccccc4OC)CC3)oc3ccccc23)cc1OC`: -24.4%; for `O=C(Nc1ccc(N2CCOCC2)cc1)c1cc2ccccc2o1`: 4.38%.
Regarding `COc1ccc(CNS(=O)(=O)CCNC(=O)c2cccc(OC)c2)cc1`, the “hERG current change (%, negative = inhibition) at 10uM” value is -78.1%.
The same measure for `CCn1ncc(/C=N\NC(=O)c2cc(-c3ccc(C)cc3C)nc3ccccc23)c1C`: -8.84%.
As for `C=CC[N+]1(C)CC[C@]23c4c5ccc(O)c4O[C@H]2C(=O)CC[C@@]3(O)[C@H]1C5.[I-]` (stereo partly shown), the “hERG current change (%, negative = inhibition) at 10uM” value is listed as 17.8%.
As for `Cc1ccc(S(=O)(=O)CC(=O)N2CCN(c3ccc(F)cc3)CC2)cc1`, the “hERG current change (%, negative = inhibition) at 10uM” value is recorded as -51.5%.
As for `COc1ccc(CCNC(=O)NC2CCCCC2)cc1`, the figure is 0.125%.
As for `O=C(c1ccccc1)c1ccccn1`, the figure is 2.58%.
The same measure for `O=C(COC(=O)C1=NNC(=O)CC1)NCCc1ccccc1`: 17.4%; for `Cc1cccn2c(=O)c3cc(C(=O)O)n(C)c3nc12`: 6.65%.
With `O=C(N/N=C/c1c(O)ccc2ccccc12)Nc1ccccc1`, the “hERG current change (%, negative = inhibition) at 10uM” value is reported as 16.3%.
As for `COc1ccc(OCCNC(=O)/C=C/c2ccc([N+](=O)[O-])cc2)cc1`, the figure is -64.7%; as for `Cc1cc(Nc2ccc(Br)cc2F)n2nc(C)nc2n1`, -21.5%.
As for `CCn1c2ccccc2c2cc(CNCc3ccc(OC)cc3OC)ccc21.O=C(O)C(=O)O`, the “hERG current change (%, negative = inhibition) at 10uM” value is -76.2%.
The same measure for `O=C(NCCCN1CCOCC1)c1cc(-c2ccc(F)cc2)nc2ccccc12`: -27.5%; for `CCCCN(CCCC)C(=O)/C=C/c1cccc([N+](=O)[O-])c1`: -68%.
As for `CCCCCOC(=O)C1[C@H]2C(=O)N(Cc3cccs3)C[C@]23C=C[C@H]1O3` (stereo partly shown), the figure is 1.95%; as for `N#Cc1cc[n+](CC(=O)c2ccc(NC(=O)c3ccccc3)cc2)cc1.[Br-]`, -14.6%.
With `COc1ccccc1NC(=S)N1CCC(c2nc3cc(C)c(C)cc3[nH]2)CC1`, the “hERG current change (%, negative = inhibition) at 10uM” value is -21%.
As for `COc1ccccc1CNC(=S)Nc1ccc2nc(N3CCN(C)CC3)cc(C)c2c1`, the figure is -1.77%; as for `CNC(=O)C(=O)NCCCN1CCOCC1`, 7.92%; as for `CNC(=O)/C(=C\c1ccc2c(c1)OCO2)NC(=O)c1ccc(Br)cc1`, -56.5%.
As for `CN(c1ccccc1)S(=O)(=O)c1cccc(C(=O)OCC(=O)Nc2ccc3[nH]c(=O)[nH]c3c2)c1`, the figure is 19.6%.
As for `N#Cc1ccccc1NC(=O)CSc1ccc([N+](=O)[O-])cn1`, the figure is 13.1%; as for `O=C(CNCc1ccccn1)Nc1cc(S(=O)(=O)N2CCCCC2)ccc1Cl`, -19%.
Consider `O=[N+]([O-])c1ccccc1OCC(O)CN1CCN(CC(O)COc2ccccc2[N+](=O)[O-])CC1` (stereo not shown), for which the “hERG current change (%, negative = inhibition) at 10uM” value is recorded as -60.2%.
Turning to `COc1ccccc1C1/C(=C(\O)c2ccc3c(c2)OCCO3)C(=O)C(=O)N1Cc1cccnc1` (stereo not shown), the “hERG current change (%, negative = inhibition) at 10uM” value was 18.9%.
`Cc1ccc(C(=O)NC(C)c2ccc(-n3ccnc3)cc2)o1` (stereo not shown): the “hERG current change (%, negative = inhibition) at 10uM” value is reported as -37.4%.
The same measure for `CCC1Sc2ccc(S(=O)(=O)CCC(=O)Nc3ccc(NC(C)=O)cc3)cc2NC1=O` (stereo not shown): 19%; for `COc1ccc(NC(=O)CSc2nc3c(c(-c4cccs4)c2C#N)CN(C)CC3)cc1OC`: 1.65%; for `O=C1OCCC1Sc1nnc(-c2ccccc2Cl)n1Cc1ccccc1` (stereo not shown): 2.19%.
The same measure for `CC(C)(C)N1CC(c2nc3ccccc3n2CCOc2ccccc2)CC1=O` (stereo not shown): -26.1%.
On to `O=C(NCCN1CCc2ccccc2C1)Nc1ccc([N+](=O)[O-])cc1`, for which the “hERG current change (%, negative = inhibition) at 10uM” value is listed as -70.1%.
As for `Cc1ccc(NS(=O)(=O)c2ccc3[nH]c(=O)[nH]c3c2)cc1`, the figure is 21%; as for `NC(=O)COC(=O)CC(NC(N)=O)c1ccc(Cl)cc1` (stereo not shown), 17.6%.
As for `CCOc1ccc(CN(C)C(C)C(=O)NCCc2ccc(F)cc2)cc1` (stereo not shown), the figure is -71.5%.
On to `COc1cccc(CN2CCN(C(=O)COc3ccc4ccccc4c3)CC2)c1`, for which the “hERG current change (%, negative = inhibition) at 10uM” value is on record as -38.7%.
The same measure for `Cc1ccnc(NC(=O)C2CCN(S(=O)(=O)c3ccc4c(c3)CC(C)N4C(=O)C3CCC3)CC2)c1` (stereo not shown): -0.431%; for `CC(C)(C)c1ccc(OCC(=O)Nc2ccncc2)cc1`: 8.71%; for `COc1ccsc1NC(=O)OCc1ccc(Cl)cc1`: -77.8%.
As for `O=C(NCCCN1CCOCC1)c1ccc2nc(Cc3cccc(Cl)c3)oc2c1`, the figure is -7.7%.
The same measure for `NS(=O)(=O)c1ccc(NC(=O)CN2CCCc3ccccc32)cc1`: -5.73%; for `Cn1cnnc1SCC(=O)N1N=C2/C(=C/c3ccco3)CCCC2C1c1ccco1` (stereo not shown): -25.6%.
On to `Cn1cnnc1SCC(=O)NCCC(c1ccccc1)c1ccccc1`, for which the “hERG current change (%, negative = inhibition) at 10uM” value was 7.79%.
The same measure for `Cc1nc(=O)c(-c2ccccc2)c(C)n1-c1ccc(O)cc1`: 9.6%; for `CC(C)CCN(C(=O)c1ccc(N2CCCC2=O)cc1)c1c(N)n(Cc2ccccc2)c(=O)[nH]c1=O`: 12.2%; for `CC1CC(C)CN(C(=O)c2cc(-c3ccccn3)nc3ccccc23)C1` (stereo not shown): -6.19%.
As for `CN1CCN(c2ccc(-c3ccnn3C(=O)Nc3ccccc3)cc2)CC1`, the “hERG current change (%, negative = inhibition) at 10uM” value is on record as -11.5%.
The same measure for `COc1ccc(S(=O)(=O)N2CCC(N3CCCC3)CC2)cc1`: 22.3%; for `Cc1ccc(-c2noc(CCC(=O)NCCN3CCOCC3)n2)cc1`: 4.65%; for `O=C(Nc1ccc(Cl)cc1)C1CCCN1C(=O)NCc1ccccc1` (stereo not shown): 10.2%.
The same measure for `Cc1cnc(NC(=O)CC2CCCC2)s1`: 21.5%; for `C(=C\c1ccccn1)/c1ccccn1`: 24.4%.
As for `O=C(CC(c1ccccc1)c1cc(Br)ccc1O)NCCN1CCOCC1` (stereo not shown), the figure is -34.7%; as for `O=C(CCc1ccccc1)NNC(=O)C1CCCCC1`, -2.12%; as for `CCCCN(CCCC)CCNC(=O)c1cn(CC)c2ccc(S(=O)(=O)N(C)C3CCCCC3)cc2c1=O`, -82.5%.
`CC(C)N(CCCNC(=O)C1CCN(C(=O)c2cc3sccc3n2C)CC1)Cc1ccccc1`: the “hERG current change (%, negative = inhibition) at 10uM” value came to -23.2%.
As to `C=CCc1ccc(OCCOCCOc2cccc3ccc(C)nc23)c(OC)c1.O=C(O)C(=O)O`, the “hERG current change (%, negative = inhibition) at 10uM” value is reported as -61.6%.
As for `CCOC(=O)[C@@H]1[C@H]2COc3ccc(Br)cc3[C@@H]2N2C(=O)N(c3ccc(C)cc3)C(=O)[C@]12C`, the figure is 5.6%.
As for `CN(CC(=O)Nc1ccc(Cl)cc1)CC(=O)Nc1cc(Cl)ccc1C#N`, the figure is -38.4%; as for `CC1(C)CC(=O)c2cc(OCC(=O)NCCN3CCOCC3)ccc2O1`, 22.7%.
For the compound `CCN(CC)S(=O)(=O)c1ccc(OC)c(NC(=O)c2ccc(OC)c([N+](=O)[O-])c2)c1`, the “hERG current change (%, negative = inhibition) at 10uM” value came to -24.4%.
The same measure for `Cl.N=c1n(CCO)c2ccccc2n1Cc1ccccc1Cl`: -20%.
As for `Cl.Fc1ccc(C(OCCN2CCCC2)c2ccc(F)cc2)cc1`, the figure is -71.3%; as for `CCOc1ccc(OCCOC(=O)C2CCN(S(=O)(=O)c3ccc(C)c(C)c3)CC2)cc1`, -22.4%.
The same measure for `Cc1cc(/C=C2\C(=O)NC(=O)N(Cc3ccco3)C2=O)c(C)n1-c1ccc(C(=O)O)cc1`: 12.2%; for `COc1cc2c(cc1OC)C1(CCCC1)CNC2c1cccc([N+](=O)[O-])c1` (stereo not shown): -43.3%; for `COc1ccc(CN2C=C3C(=O)C(C)(OC(=O)C4CCCC4)C(=O)C=C3C=C2c2ccsc2)cc1` (stereo not shown): -64.4%.
As for `Cn1c(CN2CCN(c3ccc(Cl)cc3)CC2)nc2ccccc21`, the “hERG current change (%, negative = inhibition) at 10uM” value is on record as -14.3%.
As for `CCC(=O)Nc1cccc(NC(=O)CSc2nc3c(c(=O)n(C)c(=O)n3C)n2C)c1`, the figure is 18%.
The same measure for `Cc1c(C)n(Cc2ccc(F)cc2)c2ccc(C(=O)NCCN3CCOCC3)cc12`: -19.2%; for `COc1cccc(/C=C/C(=O)NNC(=O)c2ccncc2)c1`: -20.5%.
For `O=C(NC(CC(=O)N1CCN(c2ccc([N+](=O)[O-])cc2)CC1)c1ccccc1)c1ccccc1Cl` (stereo not shown), the “hERG current change (%, negative = inhibition) at 10uM” value is listed as -85.3%.
Turning to `O=C(Nc1ccc(OC(F)F)c(Cl)c1)[C@@H]1CCCN1C(=O)c1cccs1`, the “hERG current change (%, negative = inhibition) at 10uM” value was -74.3%.
The same measure for `Oc1ccc(/C=N/NC2=NCCCCC2)cc1`: -16.2%; for `Cc1ccc(CNC(=O)COC(=O)c2ccc(Cl)c(N)c2)cc1`: -3.37%; for `Cc1cccc(S(=O)(=O)Nc2ccc(-n3c(C)nc4ccccc4c3=O)cc2)c1`: -55.9%.
Consider `c1csc(-c2nnc(N3CCOCC3)c3ccccc23)c1`, for which the “hERG current change (%, negative = inhibition) at 10uM” value is -32.1%.
The same measure for `CCOc1ccccc1NS(=O)(=O)c1ccc2c(c1)NC(=O)CCS2`: -46%.
As for `O=C(NCCCl)NNc1c(Cl)cc(Cl)cc1Cl`, the figure is 10.3%; as for `COCC(=O)N1CCC(Oc2ccc(C(=O)NCCCC3CCCC3)cc2)CC1`, -71.5%.
Regarding `Cc1ccc2cc(C#N)c(N3CCCN(C(=O)c4cnccn4)CC3)nc2c1`, the “hERG current change (%, negative = inhibition) at 10uM” value is listed as -42.4%.
Turning to `CC(=O)N(Cc1nc2sc(C)c(C)c2c(=O)[nH]1)C1CCCC1`, the “hERG current change (%, negative = inhibition) at 10uM” value was found to be 21.8%.
The same measure for `COc1cc(CN2CCCC(CO)(Cc3ccccc3)C2)ccc1O` (stereo not shown): -17.6%.
